Assay results: PubChem BioAssay

assay: probe aCHRDL2 binding to arrayed compounds – biochemical, biotinylated probe, 635/667 nm fluorescence, primary screen (AID 1100); conditions: small-molecule microarray, higher = more signal

Row | SMILES | composite z-score
1 | O=C1C2C=CC(C(O)Cc3ccccc3)N(Nc3ccc([N+](=O)[O-])cc3)C2C(=O)N1c1ccccc1 (centres undefined) | 0.498
2 | CC(C)C[C@@H]1NC(=O)[C@H](CC(C)C)NC(=O)[C@@]23C(=O)N[C@@H](Cc4ccccc4)C2[C@H](C)[C@@]2(C)O[C@H]2C3/C=C/CC/C=C/CNC1=O (some centres undefined) | -0.406
3 | COC(=O)[C@@]1(Cc2ccccc2CN=[N+]=[N-])N=C(c2ccc(OCCCO)cc2)O[C@H]1c1ccccc1N=[N+]=[N-] | 0.973
4 | CCOC(=O)C[C@H]1[C@H](OC(=O)Cc2ccc3c(c2)OCO3)[C@@H](NC(=O)c2ccc3ccccc3c2)c2cc(OCCCO)ccc2N1C(=O)Cc1ccc(OC)cc1 | 0.0248
5 | C[N+](C)(C)CCCCNC(=O)[C@H]1C[C@H]2C(=O)NCC(=O)N2[C@H]1c1cccc(OCCO)c1 | -0.335
6 | C=C(/C(=C/C[C@@H](OC(=O)c1ccncc1)c1ccc(CO)o1)c1cnc2ccccc2c1)C(C)C | -0.157
7 | CCCNC(=O)[C@@]1(Sc2ccc(C)cc2)CC(=O)N(Cc2ccccc2Cl)[C@@H]1c1ccc(CO)cc1 | 0.956
8 | COC(=O)Cn1c(C(=O)N2CCCC2)cc2c1C[C@H]1CN(C(=O)c3ccccc3)[C@@](Cc3ccccc3)(C(=O)OC)[C@@H]21 | 1.09
9 | NC(=O)NCC#Cc1ccc2c(c1)[C@]1(C(=O)N2)[C@H](C(=O)N2CCCCCCC2)[C@H]2C(=O)O[C@H](c3ccccc3)[C@H](c3ccccc3)N2[C@@H]1c1ccccc1OCCO | 1.66
10 | Cc1ccc(S[C@]2(C(=O)NCCCN(C)C)CC(=O)N(C3CCCCC3)[C@@H]2c2ccc(CO)cc2I)cc1 | 1.14
11 | CCN1C(C)=C(C(=O)OC)[C@@H](c2ccccc2)N2C(=O)[C@@]3(C(=O)OC)O[C@@]12[C@@H]1C(=O)N(C)C(=O)[C@@H]13 | -0.45
12 | CO[C@H]1COC(=O)[C@H](C)NC(=O)CC=C[C@@H](C)[C@H](NS(=O)(=O)c2ccc(C)cc2)COC(=O)CC=C[C@@H]1C | -1.28
13 | Cc1ccc(S(=O)(=O)N[C@H]2COC(=O)CC=C[C@H](C)COC(=O)N[C@@H](C)C(=O)CC=C[C@@H]2C)cc1 | -1.38
14 | CN1C2C=C(c3ccc(CO)cc3)C(C3C(=O)N(C(N)=O)C(=O)C32)C1c1cccs1 (centres undefined) | 0.549
15 | CCCC=C(CCC)[C@@H](NS(=O)(=O)c1ccc(C(F)(F)F)cc1)c1ccc(-c2ccccc2)cc1 | 0.83
16 | CO[C@H]1COC(=O)[C@@H](C)NC(=O)CC=C[C@@H](C)[C@H](OC)COC(=O)CC=C[C@@H]1C | -1.7
17 | C=CCC(OC(C)=O)[C@@H]1[C@@H](N(Cc2cc3ccccc3o2)C(=O)Cc2ccc(F)cc2)c2cc(OCCCO)ccc2N1C(=O)c1ccc(-c2ccccc2)cc1 (some centres undefined) | 0.512
18 | Cc1ccc(N2C(=O)c3ccccc3[C@@H](C(=O)NCc3ccccc3)[C@@H]2c2ccc(CO)cc2)nc1 | 1.01
19 | CCCC[C@@H]1C[C@H]1[C@@H](NC(=O)c1ccccc1)c1ccccc1C(F)(F)F | 1.05
20 | CN1C(=O)C2C=CC(C(O)c3ccc(N(C)C)cc3)N(Nc3ccc([N+](=O)[O-])cc3[N+](=O)[O-])C2C1=O (centres undefined) | 0.33
21 | O=C1C2C=CC(C(O)C#Cc3ccccc3)N(Nc3ccccc3)C2C(=O)N1c1ccccc1 (centres undefined) | 0.498
22 | Cc1ccc(S[C@]2(C(=O)NCCN3CCOCC3)CC(=O)N(C3Cc4ccccc4C3)[C@@H]2c2ccc(CO)cc2I)cc1 | 1.18
23 | O=C1O[C@@H](c2ccccc2)[C@@H](c2ccccc2)N2[C@@H](c3ccc(O)cc3)[C@]3(C(=O)Nc4ccccc43)[C@@H](C(=O)N3CCN(c4ncccn4)CC3)[C@H]12 | 0.535
24 | C=CC[C@]1(C(=O)NCC(O)CO)N=C(c2ccc(OCCCO)cc2)O[C@H]1c1ccccc1 (some centres undefined) | 1.3
25 | CC[C@@H]1C=C(C(=O)O)[C@H](c2ccccc2)N1S(=O)(=O)c1ccc([N+](=O)[O-])cc1 | 0.887
26 | CN1CCC(CCCO)=CC1C1CC1 (centres undefined) | -0.896
27 | C=CC[C@]1(C(=O)N2CCCCC2)N=C(c2ccc(OCCCO)cc2)O[C@H]1c1ccccc1N=[N+]=[N-] | 1.42
28 | COc1cccc([C@@H]2[C@@H](C)CC[C@H]3C(=O)N4[C@H](c5cccc(OC)c5)[C@@H](C)CC[C@H]4C(=O)N23)c1 | -0.521
29 | COCCOC(=O)N1C(=O)[C@@]2(c3cc(C#CC4=CCCCC4)ccc31)[C@H](c1ccc(O)cc1)N1[C@H](c3ccccc3)[C@H](c3ccccc3)OC(=O)[C@H]1[C@@H]2C(=O)N1CCCCCCC1 | 0.842
